Results filed as inconclusive are left out. Activity calls are given as the source filed them. The call rests on the fitted dose curve.
What was measured:
[1] = biological target: Acetylcholinesterase (Homo sapiens) (UniProt P22303); assay: Acetylcholinesterase (AChE) small molecule antagonists: colormetric cell-based qHTS assay (AID 1347395); further: nearly all actives have a fitted effect of over 30% in size
Procedure, shortened: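 Homogeneous whole-cell format. SH-SY5Y cells seeded overnight, dosed with compound (30 min, 37 C, 5% CO2), then given DTNB/acetylthiocholine cocktail for 90 min at 37 C; colorimetric signal.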

[2] = biological target: Acetylcholinesterase (Homo sapiens) (UniProt P22303); assay: Acetylcholinesterase (AChE) small molecule antagonists: enzyme-based qHTS assay (AID 1347397); conditions: Potency: AChE enzyme activity inhibition; outcome: AChE enzyme activity inhibition; further: nearly all actives have a fitted effect of over 55% in size
Procedure, shortened: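 First, recombinant human AChE (50 mU/mL as dispensed) received test compound or DMSO. Second, plates stood 30 min at room temperature. Third, DTNB and acetylthiocholine were added, followed by 10 min at room temperature and colorimetric detection.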

[3] = biological target: Acetylcholinesterase (Homo sapiens) (UniProt P22303); assay: Acetylcholinesterase (AChE) small molecule antagonists: fluorescence cell-based qHTS assay (AID 1347398); conditions: Potency: AChE activity; outcome: AChE activity; further: nearly all actives have a fitted effect of over 50% in size
Procedure, shortened: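 Homogeneous quantitative HTS format. SH-SY5Y cells seeded at 2,000 per well settle overnight at 37 C. Compound pretreatment runs 30 min (37 C, 5% CO2); substrate/probe mix then reacts 40 min at RT before reading 490/520 nm.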

[4] = biological target: Acetylcholinesterase (Homo sapiens) (UniProt P22303); assay: Acetylcholinesterase (AChE) small molecule antagonists: enzyme-based qHTS assay with human liver microsomes (AID 1347399); conditions: Potency: qHTS inhibition; outcome: qHTS inhibition; further: nearly all actives have a fitted effect of over 60% in size
Procedure, shortened: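 Recombinant human AChE (50 mU/mL in the enzyme mix) and human liver microsomes (0.25 mg/mL final) were preincubated with compound and NADPH (0.25 mg/mL final) for 30 min at 37 C. Acetylthiocholine/DTNB was then added; thiocholine was read colorimetrically after 10 min at room temperature.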
On the % scale 0 is the no-effect control and ±100 the full control effect.

Chain of Acetylcholinesterase (Homo sapiens) (P22303 whole entry, looked up): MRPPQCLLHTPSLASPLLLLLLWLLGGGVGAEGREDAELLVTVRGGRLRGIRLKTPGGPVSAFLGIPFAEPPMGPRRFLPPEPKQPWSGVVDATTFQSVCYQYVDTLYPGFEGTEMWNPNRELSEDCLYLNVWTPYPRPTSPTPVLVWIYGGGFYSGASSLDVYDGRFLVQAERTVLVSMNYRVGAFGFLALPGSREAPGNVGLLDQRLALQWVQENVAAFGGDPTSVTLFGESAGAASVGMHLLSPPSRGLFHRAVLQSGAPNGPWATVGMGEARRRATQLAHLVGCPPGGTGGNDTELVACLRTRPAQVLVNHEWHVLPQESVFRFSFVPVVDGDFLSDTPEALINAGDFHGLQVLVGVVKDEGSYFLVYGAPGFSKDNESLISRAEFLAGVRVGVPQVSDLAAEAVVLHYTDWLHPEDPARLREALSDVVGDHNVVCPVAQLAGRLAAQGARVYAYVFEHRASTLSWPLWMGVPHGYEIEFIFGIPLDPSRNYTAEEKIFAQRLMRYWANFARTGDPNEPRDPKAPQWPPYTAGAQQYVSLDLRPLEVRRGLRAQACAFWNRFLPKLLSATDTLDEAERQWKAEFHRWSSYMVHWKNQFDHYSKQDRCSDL

CCc1cc(C2=C(C(=O)O)N(c3ccccc3C(F)(F)F)S(=O)(=O)c3ccccc32)cc2c1OCO2
inactive: Potency [1] | Potency [2] | Potency [3] | Potency [4]

NNC(=O)CCCCC(=O)NN
inactive: Potency [1] | Potency [2] | Potency [3] | Potency [4]

C[C@H](CCC(=O)O)[C@H]1CC[C@H]2[C@@H]3C(=O)C[C@@H]4CC(=O)CC[C@]4(C)[C@H]3CC(=O)[C@]12C
inactive: Potency [1] | Potency [2] | Potency [3] | Potency [4]

CCCCOCCOC(=O)c1cccnc1
inactive: Potency [1] | Potency [2] | Potency [3] | Potency [4]

CC(=O)c1cc(C)oc1C
inactive: Potency [1] | Potency [2] | Potency [3] | Potency [4]

C[C@H]1c2cccc(O)c2C(O)=C2C(=O)[C@]3(O)C(O)=C(C(N)=O)C(=O)[C@@H](N(C)C)[C@@H]3[C@@H](O)[C@@H]21
inactive: Potency [1] | Potency [2] | Potency [3] | Potency [4]

Cc1cccc(C)n1
inactive: Potency [1] | Potency [2] | Potency [3] | Potency [4]

O=C(O)[C@@H]1CSCN1
inactive: Potency [1] | Potency [2] | Potency [3] | Potency [4]

Brc1cc(-c2ccc(Br)c(Br)c2Br)cc(Br)c1Br
inactive: Potency [1] | Potency [2] | Potency [3] | Potency [4]

CCO
inactive: Potency [1] | Potency [2] | Potency [3] | Potency [4]

CN(C)CCOCCO
inactive: Potency [1] | Potency [2] | Potency [3] | Potency [4]

Nc1ccc(S(=O)(=O)O)c(N)c1
inactive: Potency [1] | Potency [2] | Potency [3] | Potency [4]

COc1cc2c(cc1OC)C(=O)CC2
inactive: Potency [1] | Potency [2] | Potency [3] | Potency [4]

CC(=O)c1c(C)cc(C(C)(C)C)cc1C
inactive: Potency [1] | Potency [2] | Potency [3] | Potency [4]

CC(COc1ccccc1)NC(C)C(O)c1ccc(O)cc1 (stereo not drawn)
inactive: Potency [1] | Potency [2] | Potency [3] | Potency [4]

COc1cc(Cl)c(OC)cc1N
inactive: Potency [1] | Potency [2] | Potency [3] | Potency [4]

CC(C)CCCC(C)CC=O (stereo not drawn)
inactive: Potency [1] | Potency [2] | Potency [3] | Potency [4]

CC(=O)S[C@H](C(=O)N[C@H]1Cc2ccccc2[C@H]2CCC[C@@H](C(=O)O)N2C1=O)C(C)C
inactive: Potency [1] | Potency [2] | Potency [3] | Potency [4]

Clc1ccccc1-c1nc(-c2ccncc2)no1
inactive: Potency [1] | Potency [2] | Potency [3] | Potency [4]

CC(=O)O[C@@H]1CC2CCC1(C)C2(C)C (stereo partly drawn)
inactive: Potency [1] | Potency [2] | Potency [3] | Potency [4]

CC1(c2ccccc2)OC(C(=O)O)=CC1=O (stereo not drawn)
inactive: Potency [1] | Potency [2] | Potency [3] | Potency [4]

CC(C)C1CCC(C(=O)N[C@H](Cc2ccccc2)C(=O)O)CC1 (stereo partly drawn)
inactive: Potency [1] | Potency [2] | Potency [3] | Potency [4]

Cc1ccc(N(CCO)CCO)cc1
inactive: Potency [1] | Potency [2] | Potency [3] | Potency [4]

CCC(CO)(CO)[N+](=O)[O-]
inactive: Potency [1] | Potency [2] | Potency [3] | Potency [4]

O=C(O)c1ccc2c(c1)nc(C(=O)NC1CCN(C3CC3)CC1)n2Cc1cc(-c2ccc(Cl)s2)on1
inactive: activity, negative = inhibition [1] -6.96% [at 23.6 µM] | activity change, negative = inhibition [2] 2.26% [at 23.6 µM] | activity change, negative = inhibition [3] -24.8% [at 23.8 µM] | activity change, negative = inhibition [4] 0.834% [at 23.6 µM]

O=C1C(=O)c2ccccc2C(O)=C1C1CCC(c2ccc(Cl)cc2)CC1 (stereo not drawn)
inactive: Potency [1] | Potency [2] | Potency [3] | Potency [4]

Cc1ccc(O)c([N+](=O)[O-])c1
inactive: Potency [1] | Potency [2] | Potency [3] | Potency [4]

CCOC(=O)CC
inactive: Potency [1] | Potency [2] | Potency [3] | Potency [4]

CC(C)CCCCCCOC(=O)CCCCC(=O)OCCCCCCC(C)C
inactive: Potency [1] | Potency [2] | Potency [3] | Potency [4]

CCOCN(C(=O)CS(=O)(=O)O)c1c(C)cccc1CC
inactive: Potency [1] | Potency [2] | Potency [3] | Potency [4]

C[C@@H]1CN(c2c(F)c(F)c3c(=O)c(C(=O)O)cn(C4CC4)c3c2F)C[C@H](C)N1
inactive: activity, negative = inhibition [1] -2.8% [at 23.6 µM] | activity change, negative = inhibition [2] -0.831% [at 23.6 µM] | activity change, negative = inhibition [3] 0.907% [at 23.8 µM] | activity change, negative = inhibition [4] -1.43% [at 23.6 µM]

CCOC(=O)CC#N
inactive: Potency [1] | Potency [2] | Potency [3] | Potency [4]

CC/C=C\C/C=C\C/C=C\CCCCCCCC(=O)OC
inactive: Potency [1] | Potency [2] | Potency [3] | Potency [4]

CCCCOCC
inactive: Potency [1] | Potency [2] | Potency [3] | Potency [4]

CC(=O)OCC1=C(C(=O)O)N2C(=O)[C@@H](NC(=O)CSc3ccncc3)[C@H]2SC1
inactive: Potency [1] | Potency [2] | Potency [3] | Potency [4]

CCCCCOC(=O)CCCC
inactive: Potency [1] | Potency [2] | Potency [3] | Potency [4]

O=C(C(Cl)Cl)N1CCOC12CCCCC2
inactive: Potency [1] | Potency [2] | Potency [3] | Potency [4]

O=S(=O)(O)c1ccccc1/C=C/c1ccc(-c2ccc(/C=C/c3ccccc3S(=O)(=O)O)cc2)cc1
inactive: Potency [1] | Potency [2] | Potency [3] | Potency [4]

C=CC(C)(CCC=C(C)C)OC(=O)CC(C)C (stereo not drawn)
inactive: Potency [1] | Potency [2] | Potency [3] | Potency [4]

CCOC(=O)[C@@H](C)Oc1ccc(Oc2nc3ccc(Cl)cc3o2)cc1
inactive: Potency [1] | Potency [2] | Potency [3] | Potency [4]

CCCC(=O)OCc1ccccc1
inactive: Potency [1] | Potency [2] | Potency [3] | Potency [4]

CCCCCCCCCCCCCCCCOP(=O)([O-])OCC[N+](C)(C)C
inactive: Potency [1] | Potency [2] | Potency [3] | Potency [4]

— PubChem BioAssay (Tox21)
